The source of these data is PubChem BioAssay (NCATS).

Unmarked numbers belong to inactive results. Inconclusive results are not listed. Activity calls are given as the source filed them. Unless noted, calls follow the shape of the dose curve; as a rule, active = well fitted curve in either direction with a large enough effect (not every such curve was filed as active); inconclusive = small, poorly fitted or top-dose-only effect, or another doubt; inactive = flat fitted curve, though single readings scatter.

Experiment [1] concerns the target Lysosomal acid glucosylceramidase (Homo sapiens) (UniProt P04062). Put plainly: Glucocerebrosidase-p2 (AID 348; in the data active = potency below about 10 µM; also: potency is read from the fitted curve at half-maximal effect). Conditions: purified GBA, blue fluorogenic substrate, 40 min. The gist of the method:
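Compounds titrated from 0.6 nM upwards against 0.2 nM enzyme in pH 5.9 citric acid/KH2PO4, taurocholate, tween-20; blue fluorogenic substrate 80 uM, 40 min room temperature, stopped and read Ex 365/Em 440 for AC50.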

The nature of experiment [2]: AP1 Signaling Pathway (AID 357).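 Also: ME-180 reporter cells stimulated with EGF at its EC50 level; % is scaled to controls: 0 for no effect and ±100 for the full control effect.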 Conditions: ME-180 AP-1-bla reporter, EGF-induced, beta-lactamase ratio, 5 h; at 7.69 µM (top of the series) unless noted. The gist of the method: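 First, ME-180 AP-1-bla cells were cultured overnight at 37 °C in low-serum Opti-MEM. Next, titrated compounds with EC50 EGF were incubated 5 hours. Finally, CCF4 was added for 2.5 hours and the 460/530 nm ratio recorded.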

Experiment [3] addresses Cytochrome P450 1A2 (Homo sapiens) (UniProt P05177). Put plainly: p450-cyp1a2 (AID 410; calls by dose curve; also: potency is read from the fitted curve at half-maximal effect;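 as to activity change, negative = inhibition: -100% = full effect of reference inhibitor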). Conditions: recombinant CYP1A2, luciferin-ME demethylation, luminescence; series mostly up to 11.4 µM. The gist of the method: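 20nM CYP1A2 with 100uM Luciferin-ME (at Km) in 100mM KPO4; compound preincubated 10 min, NADPH regeneration added, 60 min at room temperature. Luciferin quantified by luminescence after detection reagent; normalized to 57 uM furafylline.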

Experiment [4] can be described thus: NFAT Signaling Pathway (AID 444).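 Also: carbachol stimulus at about its EC50 of 1 µM final; % is scaled to controls: 0 for no effect and ±100 for the full control effect.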 The following applies: Jurkat NFAT-bla M1, carbachol, beta-lactamase ratio, 5 h; at 7.69 µM (top of the series) unless noted. The gist of the method: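 Jurkat cells with NFAT-driven β-lactamase reporter and co-expressed M1 receptor, stimulated with carbachol (final 1 uM, ~EC50), compound titration, 5 h at 37 °C. CCF4 loaded 1 h at RT; 460/530 nm ratio gave %activity and AC50.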

The nature of experiment [5]: Stat Signaling Pathway (AID 446).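 Also: ME-180 cervical cancer cells given 40 pM IL-6 alongside compound; SIE-controlled beta-lactamase reporter measured as 460/530 nm FRET emission ratio; % is scaled to controls: 0 for no effect and ±100 for the full control effect.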 The following applies: ME-180 SIE beta-lactamase reporter, IL-6 stimulated, 5 h; at 7.69 µM (top of the series) unless noted. In outline:
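Screening format detects activators and inhibitors alike: ME-180 SIE-bla cells stimulated at 40 pM IL-6 for 5 hrs with compound, then dual-emission beta-lactamase read at 405 nm excitation.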

Experiment [6] has as its target Glucocorticoid receptor (Homo sapiens) (UniProt P04150). Put plainly: GR-GFP Redistribution (AID 450;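 active = compounds whose dose series gives a full or clear partial fitted curve of increased nuclear translocation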; also: potency is read from the fitted curve at half-maximal effect). The following applies: U2OS GR-GFP nuclear translocation, laser cytometry, 2 h.
Experiment [7] shares this target. The experiment in a line: GR-EFC Redistribution (AID 451; calls by dose curve; also: potency is read from the fitted curve at half-maximal effect). The following applies: CHO-K1 GR-EFC translocation, beta-gal luminescence, 2 h. In outline: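 CHO-K1 cells expressing nuclear EA and GR-ED fragments of b-gal; compounds titrated up to 46 uM final, 2 h at 37 C. GR nuclear translocation read as complemented b-gal luminescence after 1 h RT detection.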
Experiment [8] concerns the target Mitogen-activated protein kinase 10 (Mus musculus) (UniProt Q61831). Put plainly: JNK3 AlphaScreen Assay (AID 530).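 Also: kinase came from lysate of stimulated human HepG2 cells; signal reports phosphorylation of biotinylated GST-cJun 1-79 at Ser73 with 10 µM ATP; % is scaled to controls: 0 for no effect and ±100 for the full control effect.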 Conditions: JNK3 lysate, c-Jun phosphorylation; series mostly up to 11.4 µM. The gist of the method: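 Pre-activated (IL-1β/TNFα) JNK3 in HepG2 lysates phosphorylates biotin-GST-cJun(1-79), 10 uM ATP; anti-phospho-cJun(Ser73) AlphaScreen read at room temperature, pH 7.6 Tris buffer. Compounds pre-incubated 15 min as titrations.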
On the technique in general: In Alpha technology, singlet oxygen from a donor bead excites a nearby acceptor bead.

In experiment [9] the target is 3',5'-cyclic-AMP phosphodiesterase 4B (Homo sapiens) (UniProt Q07343). The experiment in a line: qHTS Assay for Inhibitors of PDE-IV (AID 607; active = well fitted activation curve with a large enough effect in the main read-out, with a control signal flat, not every such curve was filed as active; also: % of control where 0% means no effect). Conditions: HEK293 ACTOne CNG channel cells, membrane potential fluorescence; series mostly up to 22.9 µM. In outline:
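The readout is membrane depolarisation from a cAMP-sensing CNG channel, detected with a potential dye at ex 535/em 590. Cells were HEK293-derived (endogenous PDE-IV) at 1000 cells/well, titrated up to 22.9 uM final.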

Experiment [10] has as its target Cytochrome P450 2C9 (Homo sapiens) (UniProt P11712). Put plainly: qHTS Assay for Inhibitors and Substrates of Cytochrome P450 2C9 (AID 883; active = well fitted curve in the direction sought with a large enough effect; an effect the other way counts as inactive or inconclusive; also: nearly all actives have a fitted effect of over 60% in size; also: potency is read from the fitted curve at half-maximal effect). Conditions: recombinant CYP2C9, luciferin-H luminescence, 60 min; series mostly up to 11.4 µM. In outline:
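Signal: luciferase luminescence reporting luciferin produced by CYP2C9. Conditions: 10nM enzyme, Luciferin-H 100uM at KM, 25mM KPO4, 37C, 60 min NADPH-driven reaction. Reference: 57uM sulphaphenazole as 100% inhibition.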
A general note: Quantitative high-throughput screening tests each substance at several concentrations.

Experiment [11] deals with Cytochrome P450 3A4 (Homo sapiens) (UniProt P08684). The experiment in a line: qHTS Assay for Inhibitors and Substrates of Cytochrome P450 3A4 (AID 884; active = well fitted curve in the direction sought with a large enough effect; an effect the other way counts as inactive or inconclusive; also: nearly all actives have a fitted effect of over 50% in size; also: potency is read from the fitted curve at half-maximal effect). Conditions: recombinant CYP3A4, Luciferin-PPXE luminescence; series mostly up to 57.1 µM. In outline:
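20 nM human CYP3A4 with 25 uM Luciferin-PPXE (at KM) in 200 mM KPO4, preincubated 10 min with compound; NADPH regeneration started a 60 min RT reaction. Luciferin detected by luminescence, normalized to 57 uM ketoconazole as full inhibition.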

The target of experiment [12] is Cytochrome P450 2D6 (Homo sapiens) (UniProt P10635). Put plainly: qHTS Assay for Inhibitors and Substrates of Cytochrome P450 2D6 (AID 891; active = well fitted curve in the direction sought with a large enough effect; an effect the other way counts as inactive or inconclusive; also: nearly all actives have a fitted effect of over 60% in size; also: potency is read from the fitted curve at half-maximal effect). Conditions: recombinant CYP2D6, luciferin-ME EGE luminescence; series mostly up to 11.4 µM. In outline:
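Human CYP2D6 (5 nM) with 30 uM Luciferin-ME EGE (at Km) in 100 mM KPO4, compound preincubated 10 min, then NADPH regeneration system for 60 min at room temperature. Luciferin read by luminescence; normalized to 1.43 uM quinidine.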

Experiment [13] concerns the target Cytochrome P450 2C19 (Homo sapiens) (UniProt P33261). The experiment in a line: qHTS Assay for Inhibitors and Substrates of Cytochrome P450 2C19 (AID 899; active = well fitted curve in the direction sought with a large enough effect; an effect the other way counts as inactive or inconclusive; also: nearly all actives have a fitted effect of over 60% in size; also: potency is read from the fitted curve at half-maximal effect). The following applies: recombinant CYP2C19, luciferin-H EGE luminescence; series mostly up to 11.4 µM. In outline: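 Signal comes from luciferase acting on luciferin released by CYP2C19-mediated hydroxylation of Luciferin-H EGE, 10uM (KM). Assay mix: 5nM enzyme, 50mM KPO4; 60 min at 37C with NADPH regeneration. Data normalized against 57uM ketoconazole.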

For experiment [14], the target named is Cytochrome P450 3A4 (Homo sapiens) (UniProt P08684). The experiment in a line: qHTS Assay for Activators of Cytochrome P450 3A4 (AID 885; active = well fitted curve in the direction sought with a large enough effect; an effect the other way counts as inactive or inconclusive; also: nearly all actives have a fitted effect of over 65% in size). The following applies: recombinant CYP3A4, Luciferin-PPXE luminescence, 60 min; series mostly up to 11.4 µM. The gist of the method:
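Steps: enzyme/substrate mix dispensed; compound added, 10 min RT; NADPH regeneration solution added, 60 min RT; luciferin detection buffer stops reaction; 20 min later luminescence measured.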

The nature of experiment [15]: qHTS Assay for Identification of Small Molecule Agonists for Hypoxia Response Element Signaling Pathway (AID 914; active = well fitted activation curve with a large enough effect in the signal ratio, with a control signal flat, not every such curve was filed as active; the % refers to the signal ratio; also: % of control where 0% means no effect). The following applies: ME-180 (cervical carcinoma) HRE-bla reporter, beta-lactamase ratio, CoCl2, 17 h; activation: stronger effect = higher value. The gist of the method:
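Positive modulation of EC50 CoCl2-induced hypoxia response element signaling is measured in ME-180 cells with a beta-lactamase reporter. Compounds are titrated, incubation runs 17 hours, and %Activity derives from the blue/green ratio.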

Sequence of Cytochrome P450 1A2 (Homo sapiens) (P05177 whole entry, looked up): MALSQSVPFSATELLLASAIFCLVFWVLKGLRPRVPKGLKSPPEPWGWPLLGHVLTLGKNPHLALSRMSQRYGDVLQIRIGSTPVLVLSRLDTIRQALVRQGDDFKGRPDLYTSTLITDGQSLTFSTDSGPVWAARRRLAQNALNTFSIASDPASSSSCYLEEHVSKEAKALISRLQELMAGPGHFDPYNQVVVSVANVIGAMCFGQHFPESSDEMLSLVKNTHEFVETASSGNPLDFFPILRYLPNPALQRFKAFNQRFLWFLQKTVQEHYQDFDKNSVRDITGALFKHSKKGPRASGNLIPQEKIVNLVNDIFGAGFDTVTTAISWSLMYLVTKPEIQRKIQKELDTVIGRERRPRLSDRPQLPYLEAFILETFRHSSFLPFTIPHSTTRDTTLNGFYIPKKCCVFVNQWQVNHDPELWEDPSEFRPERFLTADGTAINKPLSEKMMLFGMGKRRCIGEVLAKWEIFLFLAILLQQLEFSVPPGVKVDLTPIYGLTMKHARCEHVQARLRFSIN
Sequence of Cytochrome P450 2D6 (Homo sapiens) (P10635 whole entry, looked up): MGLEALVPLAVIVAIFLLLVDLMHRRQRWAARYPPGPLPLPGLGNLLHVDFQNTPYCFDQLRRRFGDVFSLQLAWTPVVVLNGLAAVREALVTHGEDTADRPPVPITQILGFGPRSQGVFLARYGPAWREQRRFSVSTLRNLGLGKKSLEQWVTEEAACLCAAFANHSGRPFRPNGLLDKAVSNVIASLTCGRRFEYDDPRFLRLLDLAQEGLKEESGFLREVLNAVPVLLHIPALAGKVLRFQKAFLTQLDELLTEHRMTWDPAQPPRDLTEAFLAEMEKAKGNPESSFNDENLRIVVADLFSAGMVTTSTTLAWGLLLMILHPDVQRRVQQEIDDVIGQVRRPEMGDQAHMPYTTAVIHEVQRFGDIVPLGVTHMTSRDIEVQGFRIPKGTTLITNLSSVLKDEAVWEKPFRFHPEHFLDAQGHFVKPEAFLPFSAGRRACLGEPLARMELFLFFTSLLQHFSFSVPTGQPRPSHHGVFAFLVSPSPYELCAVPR
Sequence of 3',5'-cyclic-AMP phosphodiesterase 4B (Homo sapiens) (Q07343 whole entry, looked up): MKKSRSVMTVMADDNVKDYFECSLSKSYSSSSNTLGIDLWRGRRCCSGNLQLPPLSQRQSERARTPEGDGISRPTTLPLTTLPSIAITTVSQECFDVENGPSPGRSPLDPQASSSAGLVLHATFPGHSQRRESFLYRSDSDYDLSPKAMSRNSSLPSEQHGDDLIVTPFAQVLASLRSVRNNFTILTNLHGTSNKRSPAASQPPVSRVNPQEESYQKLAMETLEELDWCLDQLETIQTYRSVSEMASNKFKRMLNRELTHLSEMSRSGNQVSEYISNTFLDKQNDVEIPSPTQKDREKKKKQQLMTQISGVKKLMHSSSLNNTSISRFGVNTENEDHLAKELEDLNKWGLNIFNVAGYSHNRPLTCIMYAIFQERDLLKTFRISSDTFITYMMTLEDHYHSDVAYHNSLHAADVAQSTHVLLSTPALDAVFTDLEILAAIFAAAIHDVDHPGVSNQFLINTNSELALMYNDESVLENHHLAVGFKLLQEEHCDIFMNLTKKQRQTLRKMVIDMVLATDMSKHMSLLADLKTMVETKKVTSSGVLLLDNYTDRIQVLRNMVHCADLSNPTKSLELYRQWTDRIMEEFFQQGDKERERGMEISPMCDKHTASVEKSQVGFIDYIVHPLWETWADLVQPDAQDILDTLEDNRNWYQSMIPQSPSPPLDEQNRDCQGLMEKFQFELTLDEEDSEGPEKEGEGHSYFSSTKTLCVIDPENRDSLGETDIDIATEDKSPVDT
Sequence of Lysosomal acid glucosylceramidase (Homo sapiens) (P04062 whole entry, looked up): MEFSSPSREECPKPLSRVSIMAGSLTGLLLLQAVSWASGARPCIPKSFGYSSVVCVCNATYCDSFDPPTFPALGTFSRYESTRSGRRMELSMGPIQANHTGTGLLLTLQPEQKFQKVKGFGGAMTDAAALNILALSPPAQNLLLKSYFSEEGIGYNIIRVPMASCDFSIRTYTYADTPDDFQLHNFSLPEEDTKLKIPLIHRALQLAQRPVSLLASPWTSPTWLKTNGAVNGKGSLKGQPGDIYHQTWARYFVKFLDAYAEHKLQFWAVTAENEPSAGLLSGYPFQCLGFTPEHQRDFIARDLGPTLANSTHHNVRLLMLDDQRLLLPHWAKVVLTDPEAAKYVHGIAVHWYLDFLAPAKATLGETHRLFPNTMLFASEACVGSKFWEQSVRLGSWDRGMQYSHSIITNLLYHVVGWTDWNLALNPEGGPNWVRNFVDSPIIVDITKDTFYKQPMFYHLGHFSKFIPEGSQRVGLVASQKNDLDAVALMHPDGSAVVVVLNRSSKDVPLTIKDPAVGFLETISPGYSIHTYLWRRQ
Sequence of Glucocorticoid receptor (Homo sapiens) (P04150 whole entry, looked up, the tested form may be a part): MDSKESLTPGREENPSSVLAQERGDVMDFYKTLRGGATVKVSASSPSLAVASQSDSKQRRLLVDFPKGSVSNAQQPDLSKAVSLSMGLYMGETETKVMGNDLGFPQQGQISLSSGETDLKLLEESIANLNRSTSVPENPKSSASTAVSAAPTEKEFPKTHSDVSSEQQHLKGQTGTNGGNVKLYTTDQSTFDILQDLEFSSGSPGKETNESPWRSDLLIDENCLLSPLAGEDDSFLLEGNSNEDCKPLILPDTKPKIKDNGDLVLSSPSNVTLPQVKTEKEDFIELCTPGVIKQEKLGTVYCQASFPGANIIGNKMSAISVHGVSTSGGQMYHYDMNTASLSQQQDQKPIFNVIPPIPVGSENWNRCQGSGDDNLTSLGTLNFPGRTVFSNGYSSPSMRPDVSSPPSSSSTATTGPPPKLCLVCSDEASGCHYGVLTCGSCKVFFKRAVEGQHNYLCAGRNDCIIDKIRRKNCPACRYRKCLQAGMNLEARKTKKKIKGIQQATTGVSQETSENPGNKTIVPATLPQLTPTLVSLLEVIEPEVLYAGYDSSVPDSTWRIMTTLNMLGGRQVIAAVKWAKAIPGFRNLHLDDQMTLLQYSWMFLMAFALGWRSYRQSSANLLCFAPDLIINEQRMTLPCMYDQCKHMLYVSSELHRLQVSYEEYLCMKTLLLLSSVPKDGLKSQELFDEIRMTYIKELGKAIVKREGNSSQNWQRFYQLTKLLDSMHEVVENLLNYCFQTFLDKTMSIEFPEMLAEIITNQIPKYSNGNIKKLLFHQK
Sequence of Cytochrome P450 2C19 (Homo sapiens) (P33261 whole entry, looked up): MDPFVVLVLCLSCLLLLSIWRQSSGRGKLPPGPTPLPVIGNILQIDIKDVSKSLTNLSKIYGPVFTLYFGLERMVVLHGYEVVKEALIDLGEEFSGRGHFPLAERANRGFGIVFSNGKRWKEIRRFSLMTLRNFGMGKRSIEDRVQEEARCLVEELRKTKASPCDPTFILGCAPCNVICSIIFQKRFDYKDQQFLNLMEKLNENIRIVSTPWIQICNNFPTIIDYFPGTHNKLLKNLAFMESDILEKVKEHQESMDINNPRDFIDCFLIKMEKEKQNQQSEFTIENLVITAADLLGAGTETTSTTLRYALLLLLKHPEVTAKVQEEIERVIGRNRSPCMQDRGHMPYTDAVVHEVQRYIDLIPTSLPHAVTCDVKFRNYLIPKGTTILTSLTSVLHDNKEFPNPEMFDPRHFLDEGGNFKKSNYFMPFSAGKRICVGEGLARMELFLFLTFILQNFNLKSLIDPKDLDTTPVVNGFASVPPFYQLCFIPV
Sequence of Cytochrome P450 3A4 (Homo sapiens) (P08684 whole entry, looked up): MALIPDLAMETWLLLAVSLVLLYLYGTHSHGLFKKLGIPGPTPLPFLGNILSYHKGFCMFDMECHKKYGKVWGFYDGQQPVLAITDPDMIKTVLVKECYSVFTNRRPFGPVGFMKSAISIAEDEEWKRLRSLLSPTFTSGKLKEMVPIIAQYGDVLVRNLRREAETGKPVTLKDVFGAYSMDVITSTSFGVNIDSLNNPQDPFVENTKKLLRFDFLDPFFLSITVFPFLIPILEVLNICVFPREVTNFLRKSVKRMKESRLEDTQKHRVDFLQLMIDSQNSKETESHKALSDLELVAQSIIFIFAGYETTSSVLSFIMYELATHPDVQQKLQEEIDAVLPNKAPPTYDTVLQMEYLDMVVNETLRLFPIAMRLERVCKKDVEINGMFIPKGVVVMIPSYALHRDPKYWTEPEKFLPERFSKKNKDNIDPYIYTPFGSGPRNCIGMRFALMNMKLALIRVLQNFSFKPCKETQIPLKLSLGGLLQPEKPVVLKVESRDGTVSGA
Sequence of Cytochrome P450 2C9 (Homo sapiens) (P11712 whole entry, looked up): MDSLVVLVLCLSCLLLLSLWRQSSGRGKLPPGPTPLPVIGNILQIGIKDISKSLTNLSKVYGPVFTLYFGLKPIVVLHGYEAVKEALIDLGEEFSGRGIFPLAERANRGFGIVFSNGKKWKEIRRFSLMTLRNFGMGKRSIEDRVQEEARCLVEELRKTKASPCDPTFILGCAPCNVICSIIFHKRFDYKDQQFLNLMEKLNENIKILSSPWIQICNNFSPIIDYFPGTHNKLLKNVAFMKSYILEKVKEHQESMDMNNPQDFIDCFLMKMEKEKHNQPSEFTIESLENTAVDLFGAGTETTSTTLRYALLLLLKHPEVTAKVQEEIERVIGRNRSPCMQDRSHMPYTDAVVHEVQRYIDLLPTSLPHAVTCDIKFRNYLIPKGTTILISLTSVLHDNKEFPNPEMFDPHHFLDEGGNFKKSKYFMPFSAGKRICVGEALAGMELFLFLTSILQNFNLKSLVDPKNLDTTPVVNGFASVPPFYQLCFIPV

For `C[C@H]1[C@H](O)[C@@H](C)C=CC=CC=CC=CC=CC=CC=C[C@H](O[C@@H]2O[C@@H](C)[C@H](O)[C@@H](N)[C@@H]2O)C[C@@H]2O[C@](O)(C[C@@H](O)C[C@@H](O)[C@@H](O)CC[C@@H](O)C[C@@H](O)CC(=O)O[C@H]1C)C[C@H](O)[C@H]2C(=O)O`, the Potency is > 11.4 µM in [1], > 46 µM in [6] and > 9.22 µM in experiment [7]. The activity change, negative = inhibition in [2] was -7.91%; in experiment [4] it was -0.0379%; in experiment [11] it was -24.7% [at 11.4 µM]. Also, the Potency entry in [3], in experiment [8], in experiment [9], in experiment [10], in [12] and in experiment [13] was “inactive” throughout. Moreover, the activity, negative = inhibition in experiment [5] is 6.85%.

Regarding `N#CNC(N)=Nc1ccc(Cl)cc1`, the Potency in [1] is > 11.4 µM; in [3], 3.98 µM (active); in [6] it was > 46 µM; in [7], > 9.22 µM. The activity change, negative = inhibition in experiment [2] was 5.32%; in experiment [4] it was 2.31%; in experiment [11], -49.7% [at 11.4 µM]. Also, the activity, negative = inhibition in [5] was -1.86%. For the same compound, the Potency entry in [8], in experiment [9], in [10], in experiment [12] and in [13] was “inactive” each time.

For the compound `O=c1[nH]c(SCc2c(Cl)c(Cl)c(Cl)c(Cl)c2Cl)nc(=S)[nH]1`, the Potency in experiment [1] is > 11.4 µM; in [3], 1 µM (active); in [6], > 46 µM; in experiment [7] it was > 9.22 µM; in experiment [10], 1.26 µM (active); in experiment [11] it was 3.16 µM (active). The results for the activity change, negative = inhibition in experiment [2] and in experiment [4] were 6.9% and 13.5%, respectively. The activity, negative = inhibition in experiment [5] is -6.17%. For the same compound, the Potency entry in [8], in experiment [9] and in experiment [14] was “inactive” throughout.

With `S=C1N[C@H](c2ccccc2)N[C@H](c2ccccc2)S1`, the Potency in experiment [1] was > 11.4 µM; in experiment [3], 3.16 µM (active); in [6], > 46 µM; in experiment [7], > 9.22 µM; in [10] it was 2 µM (active); in experiment [12], 3.98 µM (active). The Potency in [13] is 3.98 µM (active). For the same compound, the figures for the activity change, negative = inhibition in [2] and in experiment [4] were -0.71% and -21.2%, respectively. For the same compound, the activity, negative = inhibition in [5] is -1.19%. In addition, the Potency entry in [8], in [9] and in [14] was “inactive” in each case.

Turning to `COc1ccc([C@@H](Nc2ccccn2)c2cc(C(C)(C)C)cc(C(C)(C)C)c2O)cc1`, the Potency in experiment [1] was > 11.4 µM; in [6], > 46 µM; in experiment [7], > 9.22 µM; in [10], 2.51 µM (active); in [13], 2.51 µM (active). The results for the activity change, negative = inhibition in experiment [2], in experiment [3] and in experiment [4] were -15.8%, 1.2% [at 2.29 µM] and -8.5%, respectively. In addition, the activity, negative = inhibition in experiment [5] was -15.2%. Also, the Potency entry in [8], in [9] and in experiment [14] was “inactive” throughout. In addition, the activation in experiment [15] is 3.06%.
